Hits are enriched below; roughly 1.3% of the tested compounds scored in any of these assays.
E coli Lon inh = inhibitors of E. coli Lon protease. P0A9M0. hit rate 0.42% among 360,000. purified E. coli Lon protease, fluorescence polarization. inhibition, % at 7.94 µM; in the data active = inhibition above about 13%, passing the limit was not always enough;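 also: 0% = enzyme with probe and DMSO and 100% = no enzyme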
IDE cell activ = IDE (human) activation, cell-based | activation, % at 5.96 µM | HEK cells, FAbeta-B cleavage, fluorescence polarization; 0% vehicle, 100% cell-free pure enzyme wells | P14735 | hit rate 0.073% among 340,000 | AID 493087;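 active = activation above the mean of all tested compounds plus 3 SD, set per screening campaign, cut at about 17% in these data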
PKA-R1A activ = activates the PKA-R1A holoenzyme complex; P00514+P68181; PKA-R1A dissociation, Cy5-IP20 fluorescence polarization; scaled: DMSO 0%, 113 µM cGMP 100%; activation, % at 11.4 µM; hit rate 0.083% among 340,000; AID 504707;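 active = percent activation above the mean of all tested compounds plus 3 SD, cut at about 19% in these data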;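 also: higher means more PKAc released from R1A so a rise in polarization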
IDE inh = inhibitors of human insulin-degrading enzyme in cells. hit rate 0.41% among 320,000. P14735. AID 434962. HEK cells, FAbetaB cleavage, fluorescence polarization. inhibition, % at 5.59 µM;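 active = percent inhibition above the average of all tested compounds plus 3 SD, set per screening campaign, cut at about 16% in these data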;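 also: IDE supplied by intact live HEK cells; FP after avidin binding of uncleaved biotin substrate so inhibition keeps polarization high; 0% = DMSO wells and 100% = 60 µM reference IDE inhibitor Ii1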
Rin1 Abl inh = human Rin1-Abl interaction inhibition; TR-FRET Rin1/Abl binding, biochemical; inhibition, % at 7.35 µM; hit rate 0.4% among 360,000; AID 588664; in the data active = inhibition above about 5%, passing the limit was not always enough
PKA-R2B activ = activators of human PKA-R2B complex; P22694+P31323; PKA-R2B holoenzyme dissociation, Cy5-IP20 fluorescence polarization; R2B truncated from residue 108, S112A mutant; 0% DMSO only, 100% 113 µM cGMP; activation, % at 11.4 µM; hit rate 0.079% among 340,000; AID 504700;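 active = activation above a cutoff set at the mean over all compounds plus 3 SD, cut at about 18% in these data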;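 also: higher means more holoenzyme dissociation and a rise in polarization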
R1A FP artifact = FP assay interference, PKA-R1A counter-screen; shares compounds with PKA-R1A activ; Cy5-IP20 peptide alone, fluorescence polarization artifact counterscreen; activation, % at 11.4 µM; hit rate 7% among 280;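 active = mean activation over triplicate runs exceeds the adjusted cutoff derived for the parent primary screen, cut at about 19% in these data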;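 also: no PKA protein present so any polarization rise reflects compound interference; 0% = tracer peptide mix alone and 100% = mix with added PKA catalytic subunit; higher means stronger polarization artifact and likely false positive in parent screen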
PKA-R1A confirm = PKA-R1A complex activation, confirmation. Cy5-IP20 fluorescence polarization, PKA-R1A holoenzyme dissociation. activation, % at 11.4 µM. AID 504800. hit rate 9% among 280. shares compounds with PKA-R1A activ;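 active = mean activation over replicate wells exceeds the adjusted hit threshold taken from the earlier primary screen, cut at about 20% in these data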;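 also: 0% = holoenzyme mix with DMSO only and 100% = cGMP-activated control wells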
Target sequence (P00514 whole entry, looked up): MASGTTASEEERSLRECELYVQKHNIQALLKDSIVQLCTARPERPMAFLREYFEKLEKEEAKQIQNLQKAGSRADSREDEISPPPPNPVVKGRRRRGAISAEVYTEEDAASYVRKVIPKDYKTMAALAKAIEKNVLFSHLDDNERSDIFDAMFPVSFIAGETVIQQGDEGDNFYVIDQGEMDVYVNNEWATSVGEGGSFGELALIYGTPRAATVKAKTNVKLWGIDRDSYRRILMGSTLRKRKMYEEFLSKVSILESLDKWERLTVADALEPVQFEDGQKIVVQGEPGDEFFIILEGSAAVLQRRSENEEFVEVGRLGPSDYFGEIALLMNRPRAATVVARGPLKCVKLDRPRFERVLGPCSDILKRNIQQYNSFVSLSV
Numbers without * were called inactive; i = inactive; nt = no result shown.

SMILES | E coli Lon inh | IDE cell activ | PKA-R1A activ | IDE inh | Rin1 Abl inh | PKA-R2B activ | R1A FP artifact | PKA-R1A confirm
CCSc1nnc(NC(=O)C2C3CCC(C3)C2C(=O)O)s1 (stereo unspecified) | -4.3 | 2.5 | -7.9 | 1.9 | 4.0 | -6.5 | nt | nt
O=c1cc(COc2ccc(Cl)c(Cl)c2)nc2sccn12 | 1.4 | 1.3 | -11.6 | -1.1 | -0.4 | -6.9 | nt | nt
Cc1ccc(N(C(=O)c2snc(C(N)=O)c2N)C(C(=O)NCC2CCCO2)c2ccc3ncccc3c2)cc1 (stereo unspecified) | -3.9 | -4.2 | -1.6 | nt | 2.9 | -6.5 | nt | nt
CC(C)[C@H](NC(N)=O)C(=O)Nc1cccc(S(=O)(=O)N2CCOCC2)c1 | 10.2 | 0.7 | 20.0* | 9.6 | 4.8 | -5.7 | 1.7 | -0.8
O=C1NCCc2c1[nH]c1ccc([N+](=O)[O-])cc21 | -10.8 | -9.9 | 19.1* | 0.4 | 3.4 | 9.1 | 3.3 | 4.5
O=C1N(C2CCCC2)C[C@@H]2C[C@@H](c3cccn3-c3ccccn3)N3CCC[C@@]123 | 5.0 | 3.8 | 20.5* | 5.0 | -0.3 | 5.0 | 1.8 | 2.0
CCC(CO)n1cnnc1-c1ccncc1 (stereo unspecified) | -1.8 | 3.7 | 20.3* | 2.5 | -1.0 | 7.2 | 2.9 | -2.6
O=C(Nc1ccccc1)C1CC(O)CN1S(=O)(=O)c1ccc([N+](=O)[O-])cc1 (stereo unspecified) | 6.4 | 5.6 | -8.7 | 6.1 | -4.6 | -0.6 | nt | nt
c1ccc(CSc2nnc(-c3cccs3)o2)cc1 | -4.2 | -0.1 | 3.9 | -0.6 | -1.6 | -5.3 | nt | nt
CCCCOC(=O)Cc1c(O)c2ccccc2[nH]c1=O | -0.4 | 0.6 | -2.1 | 4.9 | 0.4 | 3.4 | nt | nt
COc1ccccc1/C=C1\SC(=S)N(C(C(=O)O)c2ccccc2)C1=O (stereo unspecified) | 8.7 | 4.9 | -2.6 | 0.4 | -0.5 | -8.7 | nt | nt
COc1ccc2cc(C(=O)N/N=C/c3sc4ccccc4c3O)ccc2c1 | i | -24.8 | -3.0 | 14.0 | 1.6 | -1.6 | nt | nt
Cc1cccc(/C=N/n2c(-c3cc(-c4ccccc4)n[nH]3)n[nH]c2=S)c1 | -10.2 | -4.5 | 18.8* | -0.1 | -6.4 | 4.3 | -2.9 | -2.1
COC(=O)N/N=C/c1cn(CCOc2ccc(OC)cc2)c2ccccc12 | -1.7 | -0.7 | 1.8 | 4.5 | 2.9 | -0.7 | nt | nt
Cc1c(C(=O)Nc2ccc(Oc3ccccc3)cc2)sc2nc3n(c(=O)c12)CCC3 | 0.7 | -11.8 | 20.8* | 8.7 | -4.3 | 0.8 | -1.6 | 0.0
COc1ccc2[nH]c(=O)c(CN(C(=O)c3ccccn3)c3ccccc3)cc2c1 | -0.9 | 0.4 | 19.9* | 2.2 | 0.8 | -2.0 | 1.4 | -1.1
O=C(C1=C(O)C(=O)N(Cc2ccco2)C1c1cccc(O)c1)c1ccco1 (stereo unspecified) | -5.0 | -3.3 | 19.5* | 2.0 | -0.4 | 1.5 | -0.6 | -1.0
CCOc1ccc(C2C(C#N)=C(N)SC(N)=C2C#N)cc1OCC | -348.8 | -13.3 | -5.5 | 10.2 | -15.0 | -9.6 | nt | nt
CC(C)CNC(=S)N1CCN(c2nc(-c3ccc(Cl)cc3)cs2)CC1 | 9.3 | -17.2 | -0.6 | 13.1 | -0.4 | -10.8 | nt | nt
CC(C)C(=O)NNC(=O)c1cc2sccc2s1 | 8.9 | 8.1 | 22.7* | 5.3 | 0.8 | -2.0 | -0.9 | 2.1
CCOC(=O)N1CCC(NC(=O)CCC(=O)N2CCOc3ccc(Cl)cc32)CC1 | -0.5 | 0.7 | 20.7* | 2.3 | 4.2 | 0.8 | 4.8 | 0.9
Cc1cccc(N2C(=O)C(O)=C(C(=O)c3cccs3)C2c2ccccc2)n1 (stereo unspecified) | 4.0 | 2.7 | -10.6 | 2.4 | -2.0 | -3.8 | nt | nt
O=C(O)C1CCC(N2C(=O)c3cccc([N+](=O)[O-])c3C2=O)CC1 (stereo unspecified) | 0.8 | -0.3 | 18.8* | 6.1 | -2.2 | 8.1 | 0.5 | -1.0
Cc1c(C(=O)NC2CCCc3ccccc32)cccc1[N+](=O)[O-] (stereo unspecified) | 1.7 | 2.8 | 22.9* | -3.5 | 3.2 | 8.3 | 2.4 | -0.1
